Here are results for eight compounds from PubChem BioAssay (NCI).

Among the test systems are NCI-H23 lung; NCI-H226 lung; NCI-H322M lung; HOP-62 NSCLC; NCI-H460 lung; NCI-H522 lung; A549/ATCC NSCLC; 786-0 renal; COLO 205 colon; DU-145 prostate; K-562 leukemia; MALME-3M melanoma; MDA-MB-231 breast; SF-268 CNS; SF-295 CNS; SF-539 CNS; UACC-257 melanoma; M14 melanoma; HCT-15 colon; RXF 393 renal.
Assay in all cases: NCI-60 one-dose screen, 48 h (100 = growth as untreated, 0 = no growth, -100 = all killed)
Details in all cases: 10 µM unless noted

This is part of a sample that, as a whole, favours compounds with a hit. Of some 83,000 tested, about 20% had one in any assay.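 Assay: single dose, 48 h. Readout: percent growth (0 = no net growth; negative = cell death). Active: <10.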 Values without a mark were called inactive. The source made the active and inactive calls.

In the case of `CC1=CC(=O)C(C(C)=Nc2ccccc2Cl)C(=O)O1` (configuration not stated), the growth in the test on NCI-H23 lung was 142%; in the test on NCI-H226 lung, 104%; in the test on NCI-H322M lung, 121%; in the test with HOP-62 NSCLC it was 109%; in the test on NCI-H460 lung, 109%; in the test with NCI-H522 lung it was 121%. For the same compound, the growth was 116% in the test on A549/ATCC NSCLC; 114% with 786-0 renal; 129% in the test with COLO 205 colon; 110% in the test on DU-145 prostate; 105% in the test on K-562 leukemia; 123% in the test with MALME-3M melanoma. Further, the growth was 105% in the test on MDA-MB-231 breast; 101% with SF-268 CNS; 121% in the test with SF-295 CNS; 101% in the test on SF-539 CNS; -17.3% (active) in the test with UACC-257 melanoma; 107% in the test with M14 melanoma. In addition, the growth in the test on HCT-15 colon was 105%.

Regarding `CCCOc1ccc2c(c1)CC[C@@H]1[C@@H]2CC[C@@]2(C)[C@H]1CC[C@]2(C)O`, the growth was 93.2% with NCI-H23 lung; 92.3% with NCI-H226 lung; 71.4% in the test on NCI-H322M lung; 89.7% with HOP-62 NSCLC; 35.8% with NCI-H460 lung; 76.4% with NCI-H522 lung. In addition, the growth is 63.7% in the test with A549/ATCC NSCLC; 90.3% in the test on 786-0 renal; 28.2% with COLO 205 colon; 91.6% in the test with DU-145 prostate; 1.46% (active) in the test with K-562 leukemia; 51.1% in the test with MDA-MB-231 breast. The growth with RXF 393 renal is 83.7%; in the test on SF-268 CNS, 81.5%; with SF-295 CNS, 58.7%; with SF-539 CNS it was 67.5%; with UACC-257 melanoma it was 73.8%; in the test with M14 melanoma it was 79.5%. The growth in the test with HCT-15 colon is 56.7%.

With `O=[N+]([O-])c1ccc(N/N=C/c2c(O)ccc3ccccc23)nc1`, the growth in the test with NCI-H23 lung was 61.4%; in the test with NCI-H226 lung, 89%; with NCI-H322M lung, 19.7%; in the test on HOP-62 NSCLC, 45.6%; in the test on NCI-H460 lung it was 24.2%; in the test with NCI-H522 lung, 18.5%. Further, the growth in the test on A549/ATCC NSCLC is 49.2%; in the test with 786-0 renal it was 59.2%; with COLO 205 colon, 73.1%; in the test with DU-145 prostate, 39.4%; in the test on K-562 leukemia, 31.7%; in the test with MDA-MB-231 breast, 47.5%. The growth in the test with RXF 393 renal was 67.1%; with SF-268 CNS, 45.8%; in the test with SF-295 CNS it was 25.1%; with SF-539 CNS, 46%; in the test on UACC-257 melanoma it was 29.5%; in the test on M14 melanoma, 65.3%. Besides, the growth in the test on HCT-15 colon is 24.5%.

Turning to `ClC1=C(Cl)C(Cl)=C(Cl)C1=C/C=C/c1ccccc1`, the growth in the test with NCI-H23 lung is -45.9% (active); with NCI-H226 lung it was -70.5% (active); in the test on NCI-H322M lung, -27.8% (active); in the test with HOP-62 NSCLC, -68.2% (active); in the test on NCI-H460 lung, 0.0738% (active); in the test with NCI-H522 lung, -52.4% (active). In addition, the growth was -58% (active) with A549/ATCC NSCLC; -71.3% (active) with 786-0 renal; -90.6% (active) with COLO 205 colon; -46.5% (active) in the test on DU-145 prostate; -18.9% (active) in the test with K-562 leukemia; -38.8% (active) in the test with MALME-3M melanoma. Also, the growth in the test with MDA-MB-231 breast was -17.2% (active); in the test on SF-268 CNS, -48.7% (active); in the test with SF-295 CNS it was -2.39% (active); in the test with SF-539 CNS, -92.4% (active); in the test with UACC-257 melanoma, -80.7% (active); in the test with M14 melanoma, -55.6% (active). For the same compound, the growth in the test with HCT-15 colon was -77% (active).

As for `COc1ccc(-c2cc(Cc3cccs3)c(=O)n(Cn3cncn3)n2)cc1`, the growth with NCI-H23 lung was 102%; in the test with NCI-H226 lung, 96.3%; in the test with NCI-H322M lung it was 100%; in the test with HOP-62 NSCLC, 110%; with NCI-H460 lung, 112%; in the test on NCI-H522 lung, 91.6%. Further, the growth in the test on A549/ATCC NSCLC is 97.3%; in the test with 786-0 renal it was 104%; in the test with COLO 205 colon, 117%; in the test with DU-145 prostate it was 124%; with K-562 leukemia it was 98.3%; with MDA-MB-231 breast, 87.5%. Also, the growth in the test with RXF 393 renal is 110%; in the test with SF-268 CNS it was 110%; in the test on SF-295 CNS, 98.9%; in the test with SF-539 CNS, 101%; in the test on UACC-257 melanoma, 105%; with M14 melanoma it was 107%. In the test with HCT-15 colon, the growth is 101%.

Turning to `Cc1cc(NCCCNc2ccnc3cc(Cl)ccc23)nc(N2CCN(C)CC2)n1`, the growth with NCI-H23 lung is 95.1%; with NCI-H226 lung it was 75.3%; with NCI-H322M lung, 56.4%; in the test with HOP-62 NSCLC, 62.7%; with NCI-H460 lung it was 24.1%; with NCI-H522 lung it was 4.29% (active). Besides, the growth is 70.5% in the test on A549/ATCC NSCLC; 78.7% in the test with 786-0 renal; 48.1% in the test with COLO 205 colon; 78.2% in the test on DU-145 prostate; 8.07% (active) in the test with K-562 leukemia; 59.2% in the test with MALME-3M melanoma. The growth in the test on MDA-MB-231 breast is 53.8%; in the test on SF-268 CNS, 70.7%; with SF-295 CNS it was 61%; in the test with SF-539 CNS it was -18.8% (active); with UACC-257 melanoma, 50.4%; in the test on M14 melanoma, 25.7%. Also, the growth in the test with HCT-15 colon was 43.6%.

As for `Cc1cc2c(cc1C)Nc1sc(NC(=O)CN3CCN(C)CC3)nc1C(=O)N2`, the growth with NCI-H23 lung was 102%; in the test with NCI-H226 lung, 105%; in the test on NCI-H322M lung, 105%; with HOP-62 NSCLC, 94.5%; with NCI-H460 lung, 101%; in the test on NCI-H522 lung, 86.3%. Further, the growth in the test on A549/ATCC NSCLC was 100%; in the test with 786-0 renal it was 98.9%; with COLO 205 colon, 112%; in the test with DU-145 prostate, 108%; in the test with K-562 leukemia it was 81.7%; in the test on MALME-3M melanoma, 109%. Also, the growth in the test with MDA-MB-231 breast is 114%; in the test on SF-268 CNS, 103%; in the test with SF-295 CNS, 109%; with SF-539 CNS it was 107%; in the test with UACC-257 melanoma it was 109%; in the test with M14 melanoma, 103%. The growth in the test with HCT-15 colon is 101%.

In the case of `CC(O)c1nc2c(c(=O)n(C)c(=O)n2C)n1C` (configuration not stated), the growth with NCI-H23 lung is 114%; in the test on NCI-H226 lung, 104%; with NCI-H322M lung, 98.5%; in the test on HOP-62 NSCLC, 85.5%; in the test on NCI-H460 lung, 107%; in the test on NCI-H522 lung it was 90%. Moreover, the growth with A549/ATCC NSCLC is 91.2%; with 786-0 renal, 105%; with COLO 205 colon, 108%; with DU-145 prostate it was 122%; in the test on K-562 leukemia, 116%; in the test with MALME-3M melanoma, 121%. The growth with MDA-MB-231 breast is 117%; with SF-268 CNS it was 107%; with SF-295 CNS, 108%; in the test on SF-539 CNS, 102%; in the test on UACC-257 melanoma it was 106%; in the test on M14 melanoma it was 95.6%. Further, the growth in the test with HCT-15 colon is 104%.
